Laboratory results as given in PubChem BioAssay AID651604 (The Scripps Research Institute Molecular Screening Center, 2012).
Hit rate of the full screen: of about 1,500 compounds, about 1,400 (93%) were called active. No stated cut-off is given here; in the data, active means inhibition above about 9.5%; inactive means the rest. So high a share suggests a set chosen from earlier hits. A selection follows.

Test: binders of control antibody PGV04, counter-screen for PG9 antibody binder project, biochemical, TR-FRET, distinct HIV envelope site (AID 651604)
Details: TR-FRET PGV04 antibody-gp120 binding, at 6.7 µM, stronger effect = higher value

Row | SMILES | inhibition
1 | N#CC1=C(N)Oc2c(c(=O)oc3ccccc23)C1c1ccccc1OC(=O)c1cccs1 (configuration not stated) | 28% (active)
2 | CCN(CC)C(=O)c1ccc(NC(=O)c2sccc2-c2ccccc2)cc1 | 25.4% (active)
